About 1,900 (0.58%) of roughly 330,000 compounds were called active. About 4% were inconclusive and are not listed. No stated cut-off is given here; in the data, inconclusive means inhibition above about 70% without an active follow-up result; inactive means below that. Only a sample is shown. Entries with a potency or affinity are not part of this list.
Experiment: M. tuberculosis growth inhibition, HTS (AID 449762);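 further: bacterial growth assessed after seven days of incubation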
Details: M. tuberculosis H37Rv growth inhibition, 7H9 media; at 25 µM; hits give high values

| Structure (SMILES) | inhibition |
| --- | --- |
| CC(CC(=O)N1CCN(S(=O)(=O)c2ccc(Cl)cc2)CC1)n1cncn1 (stereo unspecified) | 7.22% (inactive) |
| Cc1cc2nncn2c(Cc2ccccc2)n1 | -5.06% (inactive) |
| CCCNC(=O)c1onc(CSc2ccccc2)c1C(=O)NCCC | 3.78% (inactive) |
| CCc1cc2c(=O)n(CC(=O)NC3CCCCC3)cnc2s1 | -19.5% (inactive) |
| CCc1cc2c(=O)n(CC(C)C)cnc2s1 | 13.2% (inactive) |
| Cc1sc2ncn(CC(=O)N(CC(=O)NC3CCCC3)Cc3cccs3)c(=O)c2c1C | -6.3% (inactive) |
| O=C(CCc1nc(-c2ccccc2F)no1)NCCc1ccccc1Cl | -5.37% (inactive) |
| CC(=O)Oc1ccc(C(=O)Nc2cccc(C(=O)c3ccc(C)c(C)c3)c2)cc1 | 6.87% (inactive) |
| O=C(N/N=C/c1ccc(O)cc1)c1cc[n+](Cc2ccccc2)cc1 | -5.45% (inactive) |
| O=C(C[n+]1cccc(C(=O)N/N=C/c2ccc(Br)cc2)c1)c1ccccc1 | -3.73% (inactive) |
| Cn1c(=O)n(C)c2cc([N+](=O)[O-])c(N3CCN(S(=O)(=O)c4ccc(C(C)(C)C)cc4)CC3)cc21 | -9.94% (inactive) |
| Cc1ccc(OCc2nc(C#N)c(N3CCN(Cc4ccccc4)CC3)o2)cc1 | -9.38% (inactive) |
| CCN1CCN(c2oc(COc3ccc(Cl)cc3)nc2C#N)CC1 | 8.42% (inactive) |
| CCCc1nc2oc3c(NCc4ccccn4)ncnc3c2c2c1COC(C)(C)C2 | -3.19% (inactive) |
| CCOc1ccc(N2CC(C(=O)N3CCCCCC3)CC2=O)cc1 (stereo unspecified) | -1.61% (inactive) |
| COc1ccc(NC(=O)CSc2nnc3ccc(-c4ccccn4)nn23)c(OC)c1 | -1.07% (inactive) |
| CC(C)(CO)NCc1ccccc1OCC(=O)Nc1ccccc1 | -10.3% (inactive) |
| CNCc1ccccc1OCC(=O)Nc1ccccc1 | -16.8% (inactive) |
| CCc1cc2c(SCC(=O)c3cccs3)ncnc2s1 | -6.51% (inactive) |
| CCNCC(=O)N1c2ccccc2CCc2ccc(NC(C)=O)cc21 | -1.99% (inactive) |
| CCNCC(=O)N1c2ccccc2CCc2ccc(NC(=O)OCC)cc21 | 8.22% (inactive) |
| Cc1ccc(Oc2ccc(Oc3ccc(C)cc3)nn2)cc1 | 1.77% (inactive) |
| O=C(CN1CCN(S(=O)(=O)c2ccccc2)CC1)N1CCCCC1 | -3.13% (inactive) |

| Structure (SMILES) | inhibition |
| --- | --- |
| CN(C)CCCn1c(NCc2ccc3c(c2)OCO3)nc2ccccc21 | -3.55% (inactive) |
| CCCn1c(NCc2ccc3c(c2)OCO3)nc2ccccc21 | 13.3% (inactive) |
| CNC(=O)c1c(NC(=O)c2ccco2)sc2c1CCC2 | 8.18% (inactive) |
| O=C(CCNS(=O)(=O)c1ccccc1)NNC(=O)COc1ccccc1F | 0.68% (inactive) |
| CCCOC(=O)c1cccc(NC(=O)COc2ccc([N+](=O)[O-])cc2)c1 | 66.4% (inactive) |
| CC(=O)C(C)Oc1ccc(Cc2ncc(C(F)(F)F)cc2Cl)cc1 (stereo unspecified) | 10.2% (inactive) |
| NC(=O)COc1ccc(Cc2ncc(C(F)(F)F)cc2Cl)cc1 | 5.51% (inactive) |
| C=CCn1c(SCC(=O)c2c(N)n(C)c(=O)n(C)c2=O)nnc1-c1ccoc1C | 2.92% (inactive) |
| CC(Sc1nnc(-c2cccnc2)n1N)C(=O)N1CCOCC1 (stereo unspecified) | -0.03% (inactive) |
| COc1cc(C(=O)NCCC(=O)NCCN2CCCCCC2)cc(OC)c1OC | -5.5% (inactive) |
| COC(=O)COc1ccc(S(=O)(=O)NCCC2=CCCCC2)cc1 | 59.1% (inactive) |
| CCCNS(=O)(=O)c1ccc(OCC(=O)NCCC2=CCCCC2)cc1 | -5.92% (inactive) |
| CC1CC(NS(=O)(=O)c2cc3c4c(c2)CCN4C(=O)CC3)CC(C)(C)C1 (stereo unspecified) | 12.2% (inactive) |
| O=c1[nH]cnc2c1c(-c1ccccc1)cn2-c1ccccc1 | 5.31% (inactive) |
| Cc1ccc(-n2cc(-c3ccccc3)c3c(=O)[nH]cnc32)cc1 | 8.81% (inactive) |
| COc1ccc(CCNC(=O)c2[nH]c(C)c(C(C)=O)c2C)cc1OC | -6.23% (inactive) |
| O=C(/C=C/c1ccco1)Nc1ccc(-c2nc3ccccc3[nH]2)cc1 | -5.99% (inactive) |
| Cc1ccc(-c2nc3ccccc3[nH]2)cc1NC(=O)/C=C/c1ccco1 | 7.41% (inactive) |
| COC(=O)c1nnn(-c2nonc2N)c1CSc1ccccn1 | -4.14% (inactive) |
| Cc1ccc(NC(=O)c2ccccc2SCC(=O)N2CCCC2)cc1S(=O)(=O)N(C)C | -1.08% (inactive) |
| COc1cccc(N(C(=O)Cn2nnc(-c3ccc(C)cc3)n2)C(C(=O)NC(C)(C)C)c2c[nH]c3ccccc23)c1 (stereo unspecified) | -12.2% (inactive) |
| CC(C)(C)NC(=O)C(c1c[nH]c2ccccc12)N(C(=O)Cn1nnc(-c2ccc(Cl)cc2)n1)c1ccccc1F (stereo unspecified) | 2.56% (inactive) |
| Cc1cc([N+](=O)[O-])nn1CC(=O)Nc1cnc2ccccc2c1 | -3.67% (inactive) |

| Structure (SMILES) | inhibition |
| --- | --- |
| Cc1ccc(CCNC(=O)c2nn(C)c3c2CS(=O)(=O)c2ccccc2-3)cc1 | 3.98% (inactive) |
| O=C(NC(=S)N1CCCCC1)c1cccs1 | 4.84% (inactive) |
| CCOC(=O)C1CCN(C(=S)NC(=O)c2cccs2)CC1 | 0.89% (inactive) |
| Cn1c(-c2ccsc2)c(-c2cccs2)c2cc(-c3ccc4cc[nH]c4c3)ccc21 | -1.89% (inactive) |
| Cc1ccc(NC(=O)C(c2ccccc2)N2CCN(C(=O)c3ccco3)CC2)cc1Cl (stereo unspecified) | -11.9% (inactive) |
| Cc1nn(-c2nc3ccccc3s2)c(N)c1-c1ccc(Cl)cc1 | 1.29% (inactive) |
| Cc1nn(-c2nc3ccccc3[nH]2)c(=O)c2ccccc12 | 5.73% (inactive) |
| Cc1cc(C)nc(NS(=O)(=O)c2ccc(NS(=O)(=O)c3ccccc3)cc2)n1 | -6.64% (inactive) |
| CC1(C)Cc2c(sc3c2C(=O)N(c2ccccc2)C2=NCCCN23)CO1 | 1.18% (inactive) |
| CCCC(=O)Nc1nc(C(=O)OCC)cs1 | 2.98% (inactive) |
| CCOC(=O)c1csc(NC(C)=O)n1 | 0.4% (inactive) |
| O=C(c1ccc(Cl)cc1)C1CCCN(Cc2cccc3cccnc23)C1 (stereo unspecified) | 9.96% (inactive) |
| O=C(CCCOc1ccc(Cl)cc1)Nc1cccc(C(=O)O)c1 | 7.01% (inactive) |
| O=C(OCCN1CCCCC1)c1cc2ccccc2o1 | -14.3% (inactive) |
| O=C(OCCN1C(=O)c2ccccc2C1=O)c1ccco1 | -9.08% (inactive) |
| COc1ccccc1/C=C/C=N/n1c(C2CCCCC2)n[nH]c1=S | 0.81% (inactive) |
| CC(=O)c1ccc(N2CCN(C(=O)c3cc(-c4ccncc4)nc4ccc(Cl)cc34)CC2)cc1 | 7.21% (inactive) |
| CN1CCN(CCCNC(=O)c2ccc(/C=C3\Oc4ccccc4N(Cc4ccccc4F)C3=O)cc2)CC1 | 57.7% (inactive) |
| Cc1cccc(CN2C(=O)/C(=C\c3ccc(C(=O)NCCN4CCOCC4)cc3)Sc3ccccc32)c1 | 49.5% (inactive) |
| Cc1ccc(Cn2nc(C)c(NC(=O)CSc3n[nH]c(C)c3[N+](=O)[O-])c2C)cc1 | -3.06% (inactive) |
| O=C(NC1CCN(C(=O)N2c3ccccc3Sc3ccccc32)CC1)c1ccccc1Cl | 62.3% (inactive) |
| O=C(NC1CCN(C(=O)N2c3ccccc3Sc3ccccc32)CC1)c1ccco1 | -19.1% (inactive) |
| Cc1sc2ncnc(SCC(=O)c3cccs3)c2c1C | -19.7% (inactive) |

| Structure (SMILES) | inhibition |
| --- | --- |
| COC(=O)c1ccccc1NC(=O)c1cc2n(n1)C(C(F)F)CC(C(F)F)N2 (stereo unspecified) | -2.91% (inactive) |
| O=c1[nH]c(SCc2ccc(Cl)cc2)nc2ccccc12 | 4.03% (inactive) |
| O=C(CSc1nc2[nH]ncc2c(=O)[nH]1)NCc1ccccc1 | -0.89% (inactive) |
| CC1CC(C)CN(CCOc2ccccc2-c2ccccc2)C1 (stereo unspecified) | 3.01% (inactive) |
| O=C(COC(=O)c1ccc2c(c1)S(=O)(=O)N=C1CCCCCN12)NCCc1ccc(F)cc1 | -6.19% (inactive) |
| COCC(=O)N(Cc1cc2ccc(C)cc2[nH]c1=O)c1ccc(C)cc1C | -1.78% (inactive) |
| Cc1ccc(-c2c(C#N)c(N)nc3c2CCCCCC3)o1 | 21.5% (inactive) |
| CSc1ccccc1NC(=O)CN(C)CC(=O)c1[nH]c(C)c(C(C)=O)c1C | -0.15% (inactive) |
| Cc1ccc(S(=O)(=O)N2CCN(C(=O)Cn3c(=O)oc4ccccc43)CC2)cc1 | 8.54% (inactive) |
| Cc1nc(-c2nc(-c3c(C(=O)NNC(=O)Nc4ccccc4)noc3C)cs2)cs1 | -4.32% (inactive) |
| Cc1nc(-c2nc(-c3c(C(=O)NNC(=O)Nc4cccc(Cl)c4)noc3C)cs2)cs1 | 11.3% (inactive) |
| CC(=O)Nc1c(C(=O)NCc2ccccc2)nnn1Cc1ccccc1 | -10.2% (inactive) |
| COc1ccc(N(CC(=O)Nc2ccccc2F)S(=O)(=O)c2ccc(C)c([N+](=O)[O-])c2)cc1 | 0.33% (inactive) |
| COc1ccc(N(CC(=O)Nc2ccc(Cl)cc2)S(=O)(=O)c2c(C)n[nH]c2C)cc1 | 2.17% (inactive) |
| COc1ccc(N(CC(=O)Nc2ccccc2C(=O)O)S(=O)(=O)c2ccc(C)c([N+](=O)[O-])c2)cc1 | -2.79% (inactive) |
| COc1ccc(N(CC(=O)Nc2ccc(C)cc2C)S(=O)(=O)c2c(C)n[nH]c2C)cc1 | 6.74% (inactive) |
| O=C(CCSc1nnc2ccccn12)Nc1ccc2c(c1)OCO2 | -0.07% (inactive) |
| COc1ccc(OC)c(S(=O)(=O)Nc2cc(Cl)cc(Cl)c2)c1 | -2.29% (inactive) |
| CC(C)C(=O)NC(=S)/C=C1/N(C)c2ccccc2C1(C)C | 2.15% (inactive) |
| CN1/C(=C\C(=S)NC(=O)c2ccccc2Cl)C(C)(C)c2ccccc21 | -5.96% (inactive) |
| Cc1cccc(NS(=O)(=O)c2csc(C(N)=O)c2)c1C | -0.04% (inactive) |
| Cc1ccc(CC(=O)Nc2cc(C)ccn2)cc1 | 3.78% (inactive) |

From PubChem BioAssay AID449762 (Southern Research Specialized Biocontainment Screening …, 2010)
